Screening data deposited in PubChem by National Center for Advancing Translational Sciences (NCATS).
An excerpt weighted towards active compounds, which were near 3.4% of everything screened.
RE007 growth inh – qHTS Assay for Inhibitors of the HIV-1 protein Vpr. 360,000 tested, 0.21% active. S. pombe RE007 Vpr strain, BacTiter-Glo ATP luminescence, 24 h. Potency, µM (doses to about 92.2 µM), without a hit: at the top dose activity change, negative = less growth, actives largely listed as inhibitors; active = well fitted falling curve with a large enough effect; inconclusive = small, poorly fitted or top-dose-only effect; inactive = no such curve, though single readings can be large or run the other way; note: nearly all actives have a fitted effect of over 50% in size
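Fission yeast strain RE007, carrying one chromosomally integrated HIV-1 vpr copy, was seeded at OD 0.01 in PMG+AL medium with 23 nL pinned compound. After 24 h at 30 °C and 99% humidity, viability was read by BacTiter-Glo luminescence.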
Giardia FBPA inh-1 – qHTS Assay for Inhibitors of Fructose-1,6-bisphosphate Aldolase from Giardia Lamblia; A8B2U2; purified Giardia FBPA; Potency, µM (highest dose often 59.6 µM), for inactives: at the highest dose activity, negative = inhibition, most hits filed as inhibitors; 290,000 tested, 0.71% active; AID 2451, 2010; note: nearly all actives have a fitted effect of over 55% in size
Target sequence (A8B2U2 whole entry, looked up): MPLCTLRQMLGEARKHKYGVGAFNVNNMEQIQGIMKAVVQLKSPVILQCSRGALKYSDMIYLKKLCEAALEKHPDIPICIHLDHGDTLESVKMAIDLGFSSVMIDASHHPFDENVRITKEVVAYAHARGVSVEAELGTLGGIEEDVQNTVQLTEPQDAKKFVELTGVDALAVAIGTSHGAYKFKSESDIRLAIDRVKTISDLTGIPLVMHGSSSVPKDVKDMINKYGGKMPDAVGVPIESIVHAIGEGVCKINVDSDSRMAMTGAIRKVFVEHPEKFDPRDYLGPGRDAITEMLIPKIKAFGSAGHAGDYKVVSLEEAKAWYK
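40 nM FBPA preincubated 10 min at RT with compound (up to 57.5 uM final), then substrate plus GAPDH/TPI/NAD/arsenate coupling and diaphorase/resazurin added. Fluorescence read after 20 min at RT, 525/598 nm.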
AmpC inh detg – qHTS Inhibitors of AmpC Beta-Lactamase (assay with detergent); 370,000 tested, 0.041% active; AmpC hydrolysis of nitrocefin, absorbance 480 nm, 0.01% Triton; Potency, µM (top dose mostly 114 µM), for the others: at the highest dose activity change, negative = inhibition, actives largely listed as inhibitors;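 note: 0% = no-compound wells and -100% = no-enzyme wells; nearly all actives have a fitted effect of over 25% in size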
Target sequence (P00811 whole entry, looked up): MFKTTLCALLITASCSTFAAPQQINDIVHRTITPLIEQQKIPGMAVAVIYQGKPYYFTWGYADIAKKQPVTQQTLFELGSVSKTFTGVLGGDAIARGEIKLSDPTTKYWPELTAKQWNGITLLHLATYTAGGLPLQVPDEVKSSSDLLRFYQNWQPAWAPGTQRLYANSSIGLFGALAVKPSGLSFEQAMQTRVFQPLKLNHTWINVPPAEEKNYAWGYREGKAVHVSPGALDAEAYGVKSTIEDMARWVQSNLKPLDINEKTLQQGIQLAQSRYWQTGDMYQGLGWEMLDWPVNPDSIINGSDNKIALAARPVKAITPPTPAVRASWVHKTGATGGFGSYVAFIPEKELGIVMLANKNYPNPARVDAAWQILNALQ
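20 mM phosphate pH 7.0 + 0.01% (detergent screen) or 0.0001% Triton X-100; 5.3 nM AmpC reagent; cpd preinc 15 min RT; nitrocefin (800 uM stock) to start; A480 q20 s × 4 min; Activity was normalised to no-enzyme and no-compound control wells.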
Sm TGR block – qHTS Assay for the Inhibitors of Schistosoma Mansoni Peroxiredoxins. purified TGR, DTNB reduction, TNB absorbance 405 nm. Potency, µM (top dose mostly 114 µM), for inactives: at the highest dose activity change, negative = inhibition, usual class: inhibitors. 360,000 tested, 3% active. AID 485364, 2010; note: nearly all actives have a fitted effect of over 60% in size
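Kinetic colorimetric format: TGR-catalysed, NADPH-driven DTNB reduction monitored via TNB absorbance. Enzyme dispensed at 20 nM; compound exposure 15 min at room temperature before reaction start.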
AmpC inh no detg – qHTS Inhibitors of AmpC Beta-Lactamase (assay without detergent); P00811; AmpC nitrocefin hydrolysis, absorbance 480 nm, 0.0001% Triton; Potency, µM (top dose mostly 57.1 µM), for the others: top-dose activity change, negative = inhibition, most hits filed as inhibitors; 330,000 tested, 0.52% active; AID 485341, 2010;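 note: plate controls were no compound for no effect and no enzyme for full effect; nearly all actives have a fitted effect of over 20% in size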
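AmpC (5.3 nM in the dispensed reagent) in 20 mM phosphate pH 7.0 with 0.01% (detergent screen) or 0.0001% Triton X-100 was preincubated with compounds for 15 min at room temperature. Nitrocefin was then added from an 800 uM solution, and hydrolysis was followed at 480 nm.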
Giardia growth – qHTS Assay for Inhibitors of Fructose-1,6-bisphosphate Aldolase from Giardia Lamblia: Giardia lamblia growth inhibition | shares compounds with Giardia FBPA inh-1 | Giardia lamblia trophozoite growth inhibition | Potency, µM (top dose mostly 57.5 µM), without a hit: at the top dose activity change, negative = inhibition, hits mostly inhibitors | 1,500 tested, 5% active | AID 2785, 2010;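 note: trophozoites exposed to compound for 48 h at 37 °C; nearly all actives have a fitted effect of over 70% in size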
Mammal cell tox – qHTS Assay for Inhibitors of Fructose-1,6-bisphosphate Aldolase from Giardia Lamblia: Mammalian cellular toxicity | Potency, µM (highest dose often 57.5 µM), inactives show at the highest dose viability change, negative = toxicity, actives largely listed as inhibitors | AID 2786, 2010 | 1,500 tested, 4% active | mammalian cell viability counter-screen, qHTS | shares compounds with Giardia FBPA inh-1;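 note: Chinese hamster ovary cells used as mammalian cytotoxicity surrogate; viability measured as cellular ATP by luminescence; compound exposure lasted 48 h before reading; nearly all actives have a fitted effect of over 60% in size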
Giardia FBPA inh-2 – qHTS Assay for Inhibitors of Fructose-1,6-bisphosphate Aldolase from Giardia Lamblia: Primary screen confirmation. 1,500 tested, 5% active. shares compounds with Giardia FBPA inh-1. AID 2787, 2010. Potency, µM (highest dose often 57.5 µM), inactives show at the highest dose activity change, negative = inhibition, hits mostly inhibitors. purified Giardia aldolase enzyme activity, qHTS; note: nearly all actives have a fitted effect of over 45% in size
Rabbit FBPA inh – qHTS Assay for Inhibitors of Fructose-1,6-bisphosphate Aldolase from Giardia Lamblia: Rabbit FBPA Selectivity. shares compounds with Giardia FBPA inh-1. Rabbit muscle FBPA enzyme inhibition, selectivity counter-screen. Potency, µM (series often up to 57.5 µM), for inactives: top-dose activity, negative = inhibition, actives largely listed as inhibitors. 1,500 tested, 4% active. AID 2794, 2010; note: nearly all actives have a fitted effect of over 60% in size
GAPDH counter – qHTS Assay for Inhibitors of Fructose-1,6-bisphosphate Aldolase from Giardia Lamblia: Coupling assay counterscreen confirmation | shares compounds with Giardia FBPA inh-1 | GAPDH coupling enzyme counterscreen, biochemical, qHTS | Potency, µM (highest dose often 57.5 µM), without a hit: at the highest dose activity change, negative = inhibition, hits mostly inhibitors | 1,500 tested, 6% active; note: nearly all actives have a fitted effect of over 55% in size
Starred values were filed as active, the others as inactive; ? = inconclusive; nt = no result given; [ ] = dose if it differs, or a comment. Unless noted, calls come from the whole dose curve; as a rule, active = well fitted curve in the direction sought with a large enough effect; inconclusive = small, poorly fitted or top-dose-only effect, or another doubt; inactive = no such curve, though single readings can be large; an effect the other way counts as inactive or inconclusive. Unless noted, % is set by controls: 0 for no effect and ±100 for the full control effect; potency is the fitted concentration of half-maximal effect.

SMILES	RE007 growth inh	Giardia FBPA inh-1	AmpC inh detg	Sm TGR block	AmpC inh no detg	Giardia growth	Mammal cell tox	Giardia FBPA inh-2	Rabbit FBPA inh	GAPDH counter
Cc1ccnc(N2C(=O)c3cccc4c([N+](=O)[O-])ccc(c34)C2=O)c1	?	-22%	3%	-21%	-15%	nt	nt	nt	nt	nt
CCN(CC)c1ccc(N)cc1S(=O)(=O)Nc1ccccc1OC	0%	16µM*	2%	9%	-24%	13%[10.4 µM]	0%	1%	4%	16%
CC(=Nc1ccc(C)cc1C)c1sc2ccccc2c1O	-11%	-5%	-6%	48%	-31%	nt	nt	nt	nt	nt
O=C(O)CCCCCN1C(=O)/C(=C\c2ccc(-c3ccc(Cl)cc3)o2)SC1=S	20%	16µM*	1%	?	-22%	11%[10.4 µM]	4%	-4%	3%	15%
Cn1ccnc1P(=S)(c1nccn1C)N1CCOCC1	5%	-13%	-9%	-3%[11.4 µM]	-14%	nt	nt	nt	nt	nt
CC(=O)Nc1ccc(NC(=O)CSc2ncnn2-c2ccccc2)cc1	36%	nt	1%	9%	-6%	nt	nt	nt	nt	nt
[O-][n+]1ccccc1SCc1ccccc1	-10%	nt	-7%	-2%	-15%	nt	nt	nt	nt	nt
COc1ccc(OC)c(S(=O)(=O)NNC(=S)Nc2ccc3c(c2)OCO3)c1	-12%	8.9µM*	-11%	-21%	-27%	9%[38.3 µM]	-1%	-16%	-10%	-17%
O=C(Nc1ccccc1)Oc1ccc[nH]c1=O	-8%	1.4µM*	-4%	50µM*	-8%	13%[38.3 µM]	?	0.23µM*	0.73µM*	2.6µM*
O=c1c(CN2CCN(c3cccc(Cl)c3)CC2)coc2c(Cl)cc(Cl)cc12	-8%	1%	0%	14%	-21%	nt	nt	nt	nt	nt
Cc1ccc(NC(=O)CN(C)C2CCCCC2)cc1Cl	8%	20µM*	-5%	8%	31%	18%	2%	8%	2%	1%
Cc1cc(C(=O)NCc2ccccc2Cl)c2c(C)nn(-c3cccc(F)c3)c2n1	nt	nt	2%	0%	nt	nt	nt	nt	nt	nt
Cc1ccc(/C=N/Nc2cn[nH]c(=O)n2)o1	-9%	18µM*	-3%	50%	-33%	11%[10.4 µM]	4%	-7%	0%	-2%
C=CCNC(=S)/C(=C(\[O-])c1ccc(Cl)cc1)[n+]1ccccc1	-10%	13µM*	-5%	?	5%	-21%	4%	-2%	7%	-2%
CCc1ccc(NC(=O)C(C)OC(=O)Cc2cc(OC)c(OC)c(OC)c2)cc1 (centres undefined)	3%	nt	nt	nt	109%	nt	nt	nt	nt	nt
CCOC(=O)c1c(-c2ccc(C)o2)csc1NC(=S)NC(=O)c1ccc(F)cc1	-12%	7%	-7%	-13%	-19%	nt	nt	nt	nt	nt
CC(C)OC(=O)CNc1n[nH]c(=S)[nH]c1=O	-14%	4.5µM*	5%	0%	-8%	41%	-5%	6%	4%	6%
Cc1cnc(NC(=O)c2cccs2)s1	2%	-7%	2%	-2%	-22%	nt	nt	nt	nt	nt
Cc1ccccc1-c1nc2ccccc2c(=O)n1/N=C/c1ccccc1[N+](=O)[O-]	-5%	4.5µM*	6%	3%	-11%	10µM*	?	?	?	35µM*
CCN(CC)c1ccccc1	1%	nt	-4%	-4%	-4%	nt	nt	nt	nt	nt
CN1C[C@@H](CO)C=C2c3cccc4[nH]cc(c34)CC21 (some centres undefined)	nt	-1%	nt	nt	nt	nt	nt	nt	nt	nt
Cn1ccnc1P(=S)(c1nccn1C)c1nccn1C	9%	7.9µM*	?	1%	-14%	13%[38.3 µM]	5%	2%	5%	-2%
COc1ccccc1N1CCN(C(=O)N2CCOCC2)CC1	-3%	5%	-9%	2%	-10%	nt	nt	nt	nt	nt
COC(=O)N1CCC2(CCN(C(=O)Nc3cccc(C#N)c3)CC2)CC1	nt	12%	nt	nt	nt	nt	nt	nt	nt	nt
CCCCNS(=O)(=O)c1ccc2nc(SCC(=O)Nc3cccc(F)c3)[nH]c2c1	17%	-16%	-9%	4%	-14%	nt	nt	nt	nt	nt
CCN(CC)C(=O)c1c(C)[nH]c(=S)c(C#N)c1-c1ccco1	19%	10µM*	6%	14µM*	38%	1%	1%	5%	-3%	8%
